Records with an inconclusive call do not appear. Unmarked numbers belong to inactive results. Activity calls are given as the source filed them. The call rests on the fitted dose curve; in most records, active means well fitted cell-killing curve with a large enough effect; inconclusive means small, poorly fitted or top-dose-only effect, or effect the other way; inactive means flat fitted curve, though single readings scatter.
Test: Compound cytotoxicity measured by an ATP content assay as a counter-screen for lead compounds in human astrocytoma cell line (SNB-19)
Conditions: SNB-19 astrocytoma viability, ATP luminescence; series mostly up to 46.1 µM; activity change, negative = cytotoxicity: at the top concentration
In short: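 Cell viability was measured as ATP content by luminescence in SNB-19 astrocytoma cells in RPMI 1640 with 10% FBS. Compounds were incubated for set times such as 6, 24 or 72 h, and cytotoxicity was expressed as percent inhibition.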

Row | SMILES | activity change, negative = cytotoxicity | Potency
1 | O=C(/C=C/c1ccccc1)NCCO | 9.32% | –
2 | Cc1cccc(/C=C/c2ccccc2)n1 | -22.7% | –
3 | N#CC1(c2ccc(NC(=O)c3cccnc3NCc3ccncc3)cc2)CCCC1 | -12.2% | –
4 | CC(C)(C)COc1ccc(-n2cc(C(=O)O)cn2)cc1C#N | 4.08% [at 88.3 µM] | –
5 | Cc1cccc(C#Cc2ccccc2)n1 | – | 24.5 µM (active)
6 | CN(C)c1ccc2cc(C(=O)N[C@@H](CCCN=C(N)CCl)C(=O)NCc3ccccc3)ccc2c1 | 4.93% | –
7 | O=C(c1ccccc1)c1ccc2n1CCC2C(=O)O (stereo not given) | 0.488% | –
8 | O=C(O)[C@H](CC(=O)N1C[C@@H]2CCCC[C@H]2C1)Cc1ccccc1 | 9.77% | –
9 | CC(C(=O)O)c1ccc2c(c1)[nH]c1ccc(Cl)cc12 (stereo not given) | 13.1% | –
10 | CNC(=O)c1ccccc1Sc1ccc2c(/C=C/c3ccccn3)n[nH]c2c1 | – | 10.9 µM (active)
11 | O[C@@H](COc1cccc2ncccc12)CN1CCN(C2c3ccccc3[C@@H]3[C@H](c4ccccc42)C3(F)F)CC1 (stereo not given in full) | 2.37% | –
12 | O=c1c(-c2ccc(O)cc2)coc2cc(OC3O[C@H](CO)[C@H](O)[C@H](O)[C@H]3O)cc(O)c12 (stereo not given in full) | -18.9% | –
13 | COc1ccc(C=CC(=O)Nc2ccccc2C(=O)O)cc1OC | -17.9% | –
14 | CC[C@@]1(O)C[C@H](O[C@H]2C[C@H](N(C)C)[C@H](O[C@H]3C[C@H](O)[C@H](O[C@H]4CCC(=O)[C@H](C)O4)[C@H](C)O3)[C@H](C)O2)c2c(cc3c(c2O)C(=O)c2c(O)cccc2C3=O)[C@@H]1C(=O)OC | -16.8% | –
15 | CC1=C(CO)C(=O)O[C@@H]([C@@H](C)[C@H]2CC[C@H]3[C@@H]4C[C@H]5O[C@]56[C@@H](O)C=CC(=O)[C@]6(C)[C@@H]4CC[C@]23C)C1 | 3.75% | –
16 | O=C(Nc1cc2cc[nH]c2cn1)c1ccccc1 | – | 0.388 µM (active)
17 | CCN1CCC(n2cc(CNc3cc(Cl)c4ncc(C#N)c(Nc5ccc(F)c(Cl)c5)c4c3)nn2)CC1 | -2.47% | –
18 | O=C(O)c1ccccc1Nc1cccc(C(F)(F)F)c1 | -21.9% | –

Row | SMILES | activity change, negative = cytotoxicity | Potency
19 | Cc1c(NC(=O)c2ccc(C(C)(C)C)cc2)cccc1-c1cn(C)c(=O)c(Nc2ccc(C(=O)N3CCOCC3)cc2)n1 | -5.55% | –
20 | CC1(C)OC2=C(C(=O)c3ccccc3C2=O)[C@H](NCc2ccccc2)[C@H]1O | – | 8.91 µM (active)
21 | COc1ccnc2c1CCCCC2S(=O)c1nc2ccccc2[nH]1 (stereo not given) | -9.48% | –
22 | NC(N)=NN=C(/C=C/c1ccc([N+](=O)[O-])o1)/C=C/c1ccc([N+](=O)[O-])o1 | – | 17.3 µM (active)
23 | O=c1cc(-c2ccccc2)oc2cc(O)c(O)c(O)c12 | -3.37% | –
24 | CC(=O)Oc1cccc2c1C(=O)c1c(OC(C)=O)cc(C(=O)O)cc1C2=O | -12.9% | –
25 | COc1ccc2nc(NC(=O)Nc3ccccc3)sc2c1 | – | 19.5 µM (active)
26 | Nc1cc(C(F)(F)F)ccc1S | -3.16% | –
27 | [O-][n+]1ccccc1SSc1cccc[n+]1[O-] | – | 0.708 µM (active)
28 | O=C(O)c1cc([N+](=O)[O-])ccc1NCCCc1ccccc1 | -12% | –
29 | Cc1csc(NC(=O)c2sc3nc4c(c(C(F)(F)F)c3c2N)CCC4)n1 | – | 4.35 µM (active)
30 | CN(C)CCCSc1ccccc1NC(=O)/C=C/c1ccccc1 | -13.8% | –
31 | Nc1ccc(N=Nc2ccccc2)c(N)n1 | 9.65% | –
32 | Cc1nc(N)sc1-c1ccnc(Nc2ccc(N3CCOCC3)cc2)n1 | 8.47% | –
33 | CC(=O)OC(C)OC(=O)C(C)c1ccc(-c2ccccc2)c(F)c1 (stereo not given) | -19.8% | –
34 | C[C@@H](N)c1ccc(C(=O)Nc2ccnc3[nH]ccc23)cc1 | 10.8% | –
35 | CCCC(=O)OC[C@@H](OC(=O)CCC)[C@@H](OC(=O)CCC)[C@H](Cn1c2nc(=O)[nH]c(=O)c-2nc2cc(C)c(C)cc21)OC(=O)CCC | -10.5% | –

— PubChem BioAssay AID1224862 (National Center for Advancing Translational Sciences (NCATS), 2016)
